# Laboratory results published in PubChem BioAssay.
# Inconclusive results are not listed. Calls of active or inactive are those of the source. Unless noted, no cut-off is given here; in the data, nearly all actives have AC50 up to about 23 µM.
# Experiment: viability loss in pontine glioma line – cell-based, SU-DIPG-IV, MIPE4.0, CellTiter-Glo, qHTS, dose response (AID 1347063; cut-off not given, nearly all actives have AC50 up to about 30 µM;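 note: compound exposure lasted 48 hours before the viability readout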)
# Conditions: CellTiter-Glo ATP luminescence
SMILES,outcome,AC50
O=c1[nH]c(=O)n([C@H]2C[C@H](O)[C@@H](CO)O2)cc1/C=C/Br,inactive,–
CCc1nc(-c2cccc(C)c2)c(-c2ccnc(NC(=O)c3ccccc3)c2)s1,inactive,–
CC(=O)N(C)C1(c2ccccc2)CCN(CCC[C@]2(c3ccc(Cl)c(Cl)c3)CCCN(C(=O)c3ccccc3)C2)CC1,–,26.4 µM (active)
COc1cc(C(=O)N2CCC(N3CCN(C)CC3)CC2)ccc1Nc1ncc2c(n1)N(C)c1ccccc1C(=O)N2C,–,16.6 µM (active)
NC[C@@H]1O[C@H](O[C@H]2[C@@H](O)[C@H](O[C@@H]3[C@@H](O)[C@H](N)C[C@H](N)[C@H]3O[C@H]3O[C@H](CN)[C@@H](O)[C@H](O)[C@H]3N)O[C@@H]2CO)[C@H](N)[C@@H](O)[C@@H]1O,inactive,–
C[C@@H](Cc1cc2c(c(C(N)=O)c1)N(CCCO)CC2)NCCOc1ccccc1OCC(F)(F)F,inactive,–
Cc1ccccc1C(C(=O)NC1CCCCC1)N(C(=O)CNc1ccc(C#N)cc1)c1cccc(F)c1 (stereo not given),inactive,–
C[C@H](c1ccc(F)cc1CCCC(=O)O)N(c1cc(F)ccc1F)S(=O)(=O)c1ccc(Cl)cc1,inactive,–
O=C(Nc1nc2ccccc2n1CCN1CCOCC1)c1cccc([N+](=O)[O-])c1,–,10.5 µM (active)
CC(=O)Nc1sc2c(c1-c1nc3ccccc3s1)CNC2,–,20.9 µM (active)

# Experiment: viability loss in pontine glioma line – cell-based, SU-DIPG-XIII, MIPE5.0, CellTiter-Glo, qHTS, dose response (AID 1347064);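 for AC50: cells exposed to compound for 48 hours before the viability read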
# Conditions: CellTiter-Glo ATP luminescence
SMILES,outcome,AC50
COc1ccc2c(Oc3ccc(NC(=O)c4c(C)n(CC(C)(C)O)n(-c5ccccc5)c4=O)cc3F)ccnc2c1,inactive,–
NS(=O)(=O)c1ccc(NC2=CC(=O)c3ccccc3C2=O)cc1,–,5.9 µM (active)
Fc1ccc(CNc2ncnc3ccc(F)cc23)cc1,inactive,–
Cc1ccc(-n2[nH]c(C)c(N=Nc3cccc(-c4cccc(C(=O)O)c4)c3O)c2=O)cc1C,inactive,–
COc1ccc(C(=O)CC2(O)C(=O)Nc3c(Cl)ccc(Cl)c32)cc1 (stereo not given),–,11.8 µM (active)
c1ccc(CNc2nc(N3CCOc4ccccc43)nc3c2CCCC3)cc1,–,16.6 µM (active)
CCCCOCCOc1nc(-c2ccc(C(=O)O)c(F)c2)sc1C,inactive,–
Nc1ncnc2c1c(-c1cccc(OCc3ccccc3)c1)cn2C1CC(CN2CCC2)C1 (stereo not given),–,0.525 µM (active)
CC(C)(C)NC(=O)Nc1cccc(Nc2ncc(F)c(NC(C)(C)CO)n2)c1,inactive,–
COc1ccc(-c2c(-c3ccc(O)cc3O)n[nH]c2C)cc1,inactive,–
